Results on 14 molecules are retold here after PubChem BioAssay (NCATS).

Several values for one entry are separate records, joined by “and”; a condition that tells them apart may be missing. Identical values can stand only once. Values without a mark were called inactive. Activity calls are given as the source filed them. No rule for the calls is given here.
Also: 0% is about no effect.

Sequence of Nuclear receptor subfamily 1 group I member 2 (Rattus norvegicus) (Q9R1A7 whole entry, looked up): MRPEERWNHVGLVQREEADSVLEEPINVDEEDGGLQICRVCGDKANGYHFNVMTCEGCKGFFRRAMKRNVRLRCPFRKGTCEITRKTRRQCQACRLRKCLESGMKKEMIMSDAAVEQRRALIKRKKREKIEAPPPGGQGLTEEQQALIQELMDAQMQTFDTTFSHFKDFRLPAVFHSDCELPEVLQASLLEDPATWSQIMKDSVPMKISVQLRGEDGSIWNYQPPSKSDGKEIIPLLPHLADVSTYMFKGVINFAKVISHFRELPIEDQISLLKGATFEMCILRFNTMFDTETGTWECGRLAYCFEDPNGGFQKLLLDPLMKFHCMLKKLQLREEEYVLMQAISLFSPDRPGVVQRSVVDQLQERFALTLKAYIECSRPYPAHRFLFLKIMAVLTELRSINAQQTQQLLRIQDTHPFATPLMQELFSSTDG

One assay addresses Nuclear receptor subfamily 1 group I member 2 (Rattus norvegicus) (UniProt Q9R1A7). The experiment in a line: qHTS assay for small molecule activators of the rat pregnane X receptor (rPXR) signaling pathway (AID 651751). The following applies: rPXR reporter cells, luciferase (One-Glo), 24 h. In general terms: Quantitative high-throughput screening tests each substance at several concentrations.
As for `c1cc(OCC2CO2)cc(OCC2CO2)c1` (centres undefined), the max response was -8.72% and -4.5%. Regarding `Cc1cc(Nc2ccc(O)cc2)ccc1N`, the max response is -2.27%.

Take `CN(C)c1ccc(C2(c3ccc(N(C)C)cc3)OC(=O)c3cc(N(C)C)ccc32)cc1`: the max response was -2.55%. For the molecule `CO[C@H]1/C=C/O[C@@]2(C)Oc3c(C)c(O)c4c(O)c(c5c(c4c3C2=O)NC2(CCN(CC(C)C)CC2)N=5)=NC(=O)/C(C)=C\C=C\[C@H](C)[C@H](O)[C@@H](C)[C@@H](O)[C@@H](C)[C@H](OC(C)=O)[C@@H]1C`, the max response was 7.05%. Take `ClC1=C(Cl)C(Cl)(Cl)C(Cl)=C1Cl`: the max response is 3.04% and -2.94%.

As to `O=C=Nc1ccc(Cc2ccc(N=C=O)cc2)cc1`, the max response was 1.83% and 4.61%. Turning to `CNc1ccc(O)cc1`, the max response was -0.134%. On to `C=CC(=O)OCCOCCOC(=O)C=C`, for which the max response is 9.16%. Regarding `Oc1ccc2cc(SSc3ccc4cc(O)ccc4c3)ccc2c1`, the max response was -6.62%. For `C=C(C)c1ccccc1`, the max response is 0.462%. Consider `O=C1OC(O)C(C(Cl)Cl)=C1Cl` (centres undefined), for which the max response is -3.61%. The same measure, in the same setting: the result for `Cc1ccc(S(=O)(=O)Oc2ccc(N=Nc3ccc(-c4ccc(N=Nc5c(O)ccc6cc(S(=O)(=O)O)cc(S(=O)(=O)O)c56)c(C)c4)cc3C)cc2)cc1` reads -4.06%.

System in a further assay: not listed separately
The experiment in a line: qHTS assay for small molecule activators of the human pregnane X receptor (PXR) signaling pathway (AID 720659). To be noted: DPX-2 HepG2 CYP3A4-luciferase, 24 h; series mostly up to 92.3 µM.
As for `c1cc(OCC2CO2)cc(OCC2CO2)c1` (centres undefined), the call was inactive. `Cc1cc(Nc2ccc(O)cc2)ccc1N`: the call was inactive.

Take `CN(C)c1ccc(C2(c3ccc(N(C)C)cc3)OC(=O)c3cc(N(C)C)ccc32)cc1`: the molecule was called inactive. Still for that read-out and setting: the value for `O=C(OCC(COC(=O)c1ccccc1)(COC(=O)c1ccccc1)COC(=O)c1ccccc1)c1ccccc1` was “inactive”; that for `ClC1=C(Cl)C(Cl)(Cl)C(Cl)=C1Cl` was “inactive”. For the molecule `O=C=Nc1ccc(Cc2ccc(N=C=O)cc2)cc1`, the outcome was inactive. Take `CNc1ccc(O)cc1`: the outcome was inactive. On the same count and under the same terms, the value for `C=CC(=O)OCCOCCOC(=O)C=C` was “inactive”. Same read-out and setting: the result for `c1ccc2c(c1)ccc1cc3c(ccc4ccccc43)cc12` reads “inactive”; that for `C=C(C)c1ccccc1`, “inactive”; that for `O=C1OC(O)C(C(Cl)Cl)=C1Cl` (centres undefined), “inactive”. Regarding `Cc1ccc(S(=O)(=O)Oc2ccc(N=Nc3ccc(-c4ccc(N=Nc5c(O)ccc6cc(S(=O)(=O)O)cc(S(=O)(=O)O)c56)c(C)c4)cc3C)cc2)cc1`, the result was inactive.
